Data published in PubChem BioAssay (EPA / NIEHS).
Several values for one entry are separate records, joined by “and”; a condition that tells them apart may be missing. Equal values may be shown once. Records with an inconclusive call do not appear. The source holds several records for some structures; these can differ, active in one and inactive in another. Activity calls are given as the source filed them. Rule for the calls: active = hit-call score of the fitted dose curve at least 0.9, where 1 is the maximum; inconclusive = response in the unintended direction; inactive = score below 0.9.

Legend:
rat CYP2C6, gene 293989 = assay: NVS_ADME_rCYP2C6: NovaScreen (NVS) CYP450-related Enzyme Activity (ADME) Assay for rat CYP2C6 (AID 2283120)
Outline: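 Cell-free recombinant rat CYP2C6 with fluorogenic substrate, read by fluorescence 1 h after dosing; acetonitrile as negative control. Primary screen at 10 uM in duplicate, actives then in concentration-response up to 20 uM.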

[1] = molecular target: rat CYP2C13, Cyp2c13 (gene 171521) (UniProt P20814); assay: NVS_ADME_rCYP2C13: NovaScreen (NVS) CYP450-related Enzyme Activity (ADME) Assay for rat CYP2C13 (AID 2283121)
rat CYP2C13, Cyp2c13 (gene 171521), sequence (P20814 whole entry, looked up): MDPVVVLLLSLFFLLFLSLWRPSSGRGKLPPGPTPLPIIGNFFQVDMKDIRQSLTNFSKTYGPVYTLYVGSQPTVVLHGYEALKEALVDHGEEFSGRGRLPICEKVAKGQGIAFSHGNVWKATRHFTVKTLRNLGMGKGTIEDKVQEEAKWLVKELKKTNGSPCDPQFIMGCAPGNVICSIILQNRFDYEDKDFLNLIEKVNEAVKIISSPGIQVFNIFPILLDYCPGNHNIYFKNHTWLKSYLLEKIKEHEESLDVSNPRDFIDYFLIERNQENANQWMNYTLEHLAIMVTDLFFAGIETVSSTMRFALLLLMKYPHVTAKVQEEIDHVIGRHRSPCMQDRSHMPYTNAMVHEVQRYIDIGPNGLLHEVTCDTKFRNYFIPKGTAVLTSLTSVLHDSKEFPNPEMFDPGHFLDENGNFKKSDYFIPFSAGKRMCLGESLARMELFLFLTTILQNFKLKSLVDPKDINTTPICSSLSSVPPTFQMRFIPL
Outline: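 Recombinant rat CYP2C13 with fluorogenic substrate, 0.75 h cell-free incubation; primary screen in duplicate at 10 uM, actives followed in concentration series. Fluorescence loss relative to acetonitrile control indicates inhibition.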

rat CYP3A1, gene 25642 = assay: NVS_ADME_rCYP3A1: NovaScreen (NVS) CYP450-related Enzyme Activity (ADME) Assay for rat CYP3A1 (AID 2283126)
Outline: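 Cell-free recombinant CYP assay with fluorescent substrate, read 0.5 h after dosing. Screened at 10 uM in duplicate, hits at up to 20 uM in concentration-response; loss of signal versus acetonitrile baseline.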

[2] = molecular target: rat CYP3A2, Cyp3a2 (gene 266682) (UniProt P05183); assay: NVS_ADME_rCYP3A2: NovaScreen (NVS) CYP450-related Enzyme Activity (ADME) Assay for rat CYP3A2 (AID 2283128)
rat CYP3A2, Cyp3a2 (gene 266682), sequence (P05183 whole entry, looked up): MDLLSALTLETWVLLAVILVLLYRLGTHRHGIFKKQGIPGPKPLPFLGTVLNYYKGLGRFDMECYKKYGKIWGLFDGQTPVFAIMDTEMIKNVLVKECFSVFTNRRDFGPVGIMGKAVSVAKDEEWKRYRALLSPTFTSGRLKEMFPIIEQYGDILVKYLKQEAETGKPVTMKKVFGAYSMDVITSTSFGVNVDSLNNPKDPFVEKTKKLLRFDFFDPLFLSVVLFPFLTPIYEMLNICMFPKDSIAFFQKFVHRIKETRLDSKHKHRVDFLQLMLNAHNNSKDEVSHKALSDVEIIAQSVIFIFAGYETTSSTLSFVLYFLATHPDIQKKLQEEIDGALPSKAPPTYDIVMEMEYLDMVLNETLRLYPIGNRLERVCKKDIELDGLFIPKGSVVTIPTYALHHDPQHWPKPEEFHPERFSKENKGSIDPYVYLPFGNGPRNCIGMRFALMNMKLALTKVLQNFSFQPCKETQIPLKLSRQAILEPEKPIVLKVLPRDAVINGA
Outline: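 Cell-free rat CYP3A2 enzyme assay with fluorescent substrate, read 0.5 h after dosing. Primary duplicate screen at 10 uM; actives run in concentration-response up to 20 uM, relative to acetonitrile baseline.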

[3] = molecular target: human Caspase 5 (CASP5), CASP5 (gene 838) (UniProt P51878); assay: NVS_ENZ_hCASP5: NovaScreen (NVS) Enzymatic Assay for human Caspase 5 (CASP5) (AID 2283137)
human Caspase 5 (CASP5), CASP5 (gene 838), sequence (P51878 whole entry, looked up): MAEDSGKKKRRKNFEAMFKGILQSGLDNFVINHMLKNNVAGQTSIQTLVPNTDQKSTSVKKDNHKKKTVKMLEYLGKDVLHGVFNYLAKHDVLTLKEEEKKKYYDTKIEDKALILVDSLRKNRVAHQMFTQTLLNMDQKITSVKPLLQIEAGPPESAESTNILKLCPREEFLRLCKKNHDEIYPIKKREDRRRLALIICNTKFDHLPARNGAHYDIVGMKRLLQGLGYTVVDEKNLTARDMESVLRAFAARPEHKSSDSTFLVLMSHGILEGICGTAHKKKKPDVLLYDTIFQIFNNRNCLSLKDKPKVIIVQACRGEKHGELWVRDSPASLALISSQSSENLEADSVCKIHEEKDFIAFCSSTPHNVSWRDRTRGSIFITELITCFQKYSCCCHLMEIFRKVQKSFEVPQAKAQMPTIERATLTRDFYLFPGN
Outline: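 Recombinant E. coli-expressed human caspase 5 in a cell-free enzyme assay; fluorescence intensity read 2 hours after chemical dosing. Single-concentration duplicate screen at 25 uM, then concentration-response up to 50 uM for hits; DMSO negative control.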

[4] = molecular target: human Beta-secretase (BACE), BACE1 (gene 23621) (UniProt P56817); assay: NVS_ENZ_hBACE: NovaScreen (NVS) Enzymatic Assay for human Beta-secretase (BACE) (AID 2283140);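 note: hits are inhibitors that reduce fluorescent substrate signal versus DMSO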
human Beta-secretase (BACE), BACE1 (gene 23621), sequence (P56817 whole entry, looked up): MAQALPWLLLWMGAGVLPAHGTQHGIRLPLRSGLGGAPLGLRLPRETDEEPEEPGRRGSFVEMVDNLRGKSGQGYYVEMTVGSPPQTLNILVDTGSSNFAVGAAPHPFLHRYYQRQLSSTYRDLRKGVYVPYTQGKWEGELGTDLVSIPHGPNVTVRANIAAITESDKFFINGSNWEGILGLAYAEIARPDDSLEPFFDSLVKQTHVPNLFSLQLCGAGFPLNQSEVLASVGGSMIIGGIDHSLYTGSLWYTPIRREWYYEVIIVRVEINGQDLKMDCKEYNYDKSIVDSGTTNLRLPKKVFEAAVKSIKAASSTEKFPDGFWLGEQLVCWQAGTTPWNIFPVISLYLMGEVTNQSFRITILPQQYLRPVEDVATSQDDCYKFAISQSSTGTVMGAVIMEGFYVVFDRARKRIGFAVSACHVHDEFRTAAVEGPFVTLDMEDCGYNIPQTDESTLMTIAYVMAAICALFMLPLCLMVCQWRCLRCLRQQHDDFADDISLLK
Outline: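 Cell-free fluorescence-intensity assay of recombinant BACE1 expressed in SF9 cells, read 1 hour after dosing. Loss of signal indicates reduced protease activity, fitted relative to DMSO negative control. Primary screen at 25 uM in duplicate; actives followed in concentration series.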

[5] = molecular target: human Acid Phosphatase 1 (ACP1), ACP1 (gene 52) (UniProt P24666); assay: NVS_ENZ_hACP1: NovaScreen (NVS) Enzymatic Assay for human Acid Phosphatase 1 (ACP1) (AID 2283136)
human Acid Phosphatase 1 (ACP1), ACP1 (gene 52), sequence (P24666 whole entry, looked up): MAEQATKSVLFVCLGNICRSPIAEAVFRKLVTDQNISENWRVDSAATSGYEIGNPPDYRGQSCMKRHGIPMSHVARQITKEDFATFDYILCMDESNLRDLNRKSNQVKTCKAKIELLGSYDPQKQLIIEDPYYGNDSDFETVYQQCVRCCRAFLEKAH
Outline: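 Recombinant enzyme expressed in Sf9 cells, tested cell-free; activity read by fluorescence with electrophoretic mobility shift separation of substrate and product, 1.5 h after dosing. Primary screen in duplicate at 25 uM, actives then run in concentration series; loss of signal versus DMSO.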

[6] = molecular target: human AKT serine/threonine Kinase 1 (AKT1), AKT1 (gene 207) (UniProt P31749); assay: NVS_ENZ_hAKT1: NovaScreen (NVS) Enzymatic Assay for human AKT serine/threonine Kinase 1 (AKT1) (AID 2283138)
human AKT serine/threonine Kinase 1 (AKT1), AKT1 (gene 207), sequence (P31749 whole entry, looked up): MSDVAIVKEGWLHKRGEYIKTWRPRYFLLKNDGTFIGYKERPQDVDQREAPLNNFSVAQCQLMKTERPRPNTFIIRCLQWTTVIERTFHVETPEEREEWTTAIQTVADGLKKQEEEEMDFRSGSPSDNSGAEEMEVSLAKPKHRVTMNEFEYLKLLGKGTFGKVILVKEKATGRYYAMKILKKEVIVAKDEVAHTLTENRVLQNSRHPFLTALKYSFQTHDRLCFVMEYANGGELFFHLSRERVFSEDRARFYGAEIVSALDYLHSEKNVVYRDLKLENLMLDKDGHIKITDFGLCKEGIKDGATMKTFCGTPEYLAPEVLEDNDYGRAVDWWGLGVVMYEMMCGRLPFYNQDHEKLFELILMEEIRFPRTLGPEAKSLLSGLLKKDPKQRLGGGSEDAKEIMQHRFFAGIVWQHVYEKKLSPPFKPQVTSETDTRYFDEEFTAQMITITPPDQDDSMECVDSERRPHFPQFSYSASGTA
Outline: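 Cell-free recombinant enzyme with substrate; activity read by fluorescence intensity after electrophoretic mobility shift separating substrate from product, 1 h after dosing. Single-concentration duplicates at 25 uM, then singleton concentration-response up to 50 uM; loss of signal versus DMSO.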

[7] = molecular target: human Aurora Kinase A - serine/threonine-protein Kinase 6 (AurA), AURKA (gene 6790) (UniProt O14965); assay: NVS_ENZ_hAurA: NovaScreen (NVS) Enzymatic Assay for human Aurora Kinase A - serine/threonine-protein Kinase 6 (AurA) (AID 2283142)
Outline: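 Cell-free enzymatic assay with human Aurora A, 1 hour after dosing. Fluorescent substrate turnover detected after electrophoretic mobility shift separation of substrate and product. Screened at 25 uM, actives retested in concentration-response up to 50 uM.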

CDK2 (gene 1017) = CDK2 (gene 1017) (UniProt P24941); assay: NVS_ENZ_hCDK2: NovaScreen (NVS) Enzymatic Assay for human Cyclin-Cependent Kinase 2 (CDK2) (AID 2283144)
Outline: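 Cell-free recombinant human CDK2 with fluorescent substrate, product separated by electrophoretic mobility shift; 1 hr read. Primary screen at 25 uM in duplicate, actives retested in concentration-response up to 50 uM; loss of signal versus DMSO.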

[8] = molecular target: human Casein Kinase 1-delta (CK1D), CSNK1D (gene 1453) (UniProt P48730); assay: NVS_ENZ_hCK1D: NovaScreen (NVS) Enzymatic Assay for human Casein Kinase 1-delta (CK1D) (AID 2283148)
Outline: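 Recombinant human CK1-delta, cell-free; fluorescent substrate with electrophoretic mobility-shift separation of product, read 1 h after dosing. Single 25 uM duplicate screen, then concentration-response up to 50 uM; loss of signal vs DMSO.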

[9] = molecular target: human Acetylcholinesterase (AChE), ACHE (gene 43) (UniProt P22303); assay: NVS_ENZ_hAChE: NovaScreen (NVS) Enzymatic Assay for human Acetylcholinesterase (AChE) (AID 2283129)
human Acetylcholinesterase (AChE), ACHE (gene 43), sequence (P22303 whole entry, looked up): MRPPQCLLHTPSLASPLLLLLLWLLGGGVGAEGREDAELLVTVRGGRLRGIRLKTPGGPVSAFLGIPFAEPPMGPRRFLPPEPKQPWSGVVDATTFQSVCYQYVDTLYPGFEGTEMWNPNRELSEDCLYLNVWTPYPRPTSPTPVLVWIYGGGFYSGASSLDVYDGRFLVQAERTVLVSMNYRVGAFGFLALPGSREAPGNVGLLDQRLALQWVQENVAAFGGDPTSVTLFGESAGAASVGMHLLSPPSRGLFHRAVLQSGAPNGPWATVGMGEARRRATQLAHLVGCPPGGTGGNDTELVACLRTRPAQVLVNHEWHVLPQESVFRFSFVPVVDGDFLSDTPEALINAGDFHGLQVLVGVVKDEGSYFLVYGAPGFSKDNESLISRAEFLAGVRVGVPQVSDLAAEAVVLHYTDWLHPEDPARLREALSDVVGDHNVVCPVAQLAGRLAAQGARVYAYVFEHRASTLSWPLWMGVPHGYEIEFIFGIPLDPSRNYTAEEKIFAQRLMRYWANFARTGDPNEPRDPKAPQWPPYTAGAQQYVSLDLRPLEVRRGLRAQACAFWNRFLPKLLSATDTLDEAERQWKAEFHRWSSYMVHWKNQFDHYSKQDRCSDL
Outline: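 Cell-free colorimetric enzyme-activity assay; compounds read 0.33 hour after dosing, loss of signal vs DMSO baseline. Primary screen in duplicate at 25 uM single concentration, with active compounds retested in concentration series.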

[10] = molecular target: human Casein Kinase 2- alpha 2 beta 2 (CK2a2b2), CSNK2A1 (gene 1457) (UniProt P68400); assay: NVS_ENZ_hCK2a2b2: NovaScreen (NVS) Enzymatic Assay for human Casein Kinase 2- alpha 2 beta 2 (CK2a2b2) (AID 2283147)
Outline: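 Cell-free recombinant CK2 α2β2 holoenzyme with a fluorescent peptide substrate; product separated by electrophoretic mobility shift and read 1 h after dosing. Single-point screen at 25 uM in duplicate; actives were followed with concentration-response up to 50 uM versus DMSO.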

[11] = molecular target: human AMP-activated Protein Kinase, alpha 1 (AMPKa1), PRKAA1 (gene 5562) (UniProt Q13131); assay: NVS_ENZ_hAMPKa1: NovaScreen (NVS) Enzymatic Assay for human AMP-activated Protein Kinase, alpha 1 (AMPKa1) (AID 2283130)
human AMP-activated Protein Kinase, alpha 1 (AMPKa1), PRKAA1 (gene 5562), sequence (Q13131 whole entry, looked up): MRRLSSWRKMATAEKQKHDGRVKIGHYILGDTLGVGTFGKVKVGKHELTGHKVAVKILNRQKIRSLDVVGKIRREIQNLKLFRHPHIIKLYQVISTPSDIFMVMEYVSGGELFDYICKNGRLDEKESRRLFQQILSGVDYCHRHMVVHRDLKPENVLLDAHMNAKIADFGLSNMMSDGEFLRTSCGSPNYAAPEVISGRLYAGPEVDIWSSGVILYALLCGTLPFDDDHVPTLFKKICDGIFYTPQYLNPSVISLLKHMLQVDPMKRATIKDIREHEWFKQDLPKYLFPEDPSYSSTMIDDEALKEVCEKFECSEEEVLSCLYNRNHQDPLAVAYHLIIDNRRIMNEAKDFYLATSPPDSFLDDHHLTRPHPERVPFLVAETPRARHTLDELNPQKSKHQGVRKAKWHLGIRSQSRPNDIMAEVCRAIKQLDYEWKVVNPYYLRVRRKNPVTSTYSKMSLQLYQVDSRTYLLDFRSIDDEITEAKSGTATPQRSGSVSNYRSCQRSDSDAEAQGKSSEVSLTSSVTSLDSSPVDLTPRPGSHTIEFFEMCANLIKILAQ
Outline: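 Recombinant human AMPKα1 activity was measured cell-free by fluorescent substrate conversion with electrophoretic mobility-shift separation, 1 h after dosing. Duplicate single-point screening was at 25 uM; actives (≥30% inhibition) were retested in concentration-response up to 50 uM.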

[12] = molecular target: human Caspase 4 (CASP4), CASP4 (gene 837) (UniProt P49662); assay: NVS_ENZ_hCASP4: NovaScreen (NVS) Enzymatic Assay for human Caspase 4 (CASP4) (AID 2283143)
human Caspase 4 (CASP4), CASP4 (gene 837), sequence (P49662 whole entry, looked up): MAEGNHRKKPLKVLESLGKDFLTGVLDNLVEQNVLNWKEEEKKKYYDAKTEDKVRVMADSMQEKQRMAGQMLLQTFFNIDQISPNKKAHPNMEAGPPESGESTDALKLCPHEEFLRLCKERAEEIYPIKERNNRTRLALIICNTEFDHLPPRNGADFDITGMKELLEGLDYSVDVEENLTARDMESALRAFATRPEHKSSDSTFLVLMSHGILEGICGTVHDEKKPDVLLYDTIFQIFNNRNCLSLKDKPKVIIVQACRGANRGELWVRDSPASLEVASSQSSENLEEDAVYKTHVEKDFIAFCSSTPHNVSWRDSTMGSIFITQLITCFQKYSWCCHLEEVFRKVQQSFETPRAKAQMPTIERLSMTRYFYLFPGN
Outline: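 The cell-free assay used E. coli-expressed enzyme with a fluorogenic substrate, read 2 h after dosing. Signal loss was scored versus DMSO. Screening was in duplicate at 25 uM, then singleton concentration-response up to 50 uM.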

[13] = molecular target: human AKT serine/threonine Kinase 2 (AKT2), AKT2 (gene 208) (UniProt P31751); assay: NVS_ENZ_hAKT2: NovaScreen (NVS) Enzymatic Assay for human AKT serine/threonine Kinase 2 (AKT2) (AID 2283141)
human AKT serine/threonine Kinase 2 (AKT2), AKT2 (gene 208), sequence (P31751 whole entry, looked up): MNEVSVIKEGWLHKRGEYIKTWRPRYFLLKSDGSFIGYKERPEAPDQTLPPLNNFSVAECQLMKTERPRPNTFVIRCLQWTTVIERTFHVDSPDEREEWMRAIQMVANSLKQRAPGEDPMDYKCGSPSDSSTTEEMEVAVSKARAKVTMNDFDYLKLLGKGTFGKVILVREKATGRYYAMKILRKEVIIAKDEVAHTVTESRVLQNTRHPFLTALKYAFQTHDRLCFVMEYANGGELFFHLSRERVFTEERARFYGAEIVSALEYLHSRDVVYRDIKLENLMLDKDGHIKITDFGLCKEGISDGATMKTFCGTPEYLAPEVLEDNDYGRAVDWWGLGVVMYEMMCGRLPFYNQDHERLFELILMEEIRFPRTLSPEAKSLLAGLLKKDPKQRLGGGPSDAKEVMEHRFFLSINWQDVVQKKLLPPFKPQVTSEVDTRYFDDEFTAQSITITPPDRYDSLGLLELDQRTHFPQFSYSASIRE
Outline: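 Cell-free fluorescence/electrophoretic mobility shift readout of recombinant human AKT2 activity, 1 h after chemical dosing. Duplicate primary screen at 25 uM, then singleton concentration-response up to 50 uM; loss of signal versus DMSO baseline.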

COc1ccc(C(c2ccc(OC)cc2)C(Cl)(Cl)Cl)cc1
AC50 (rat CYP2C6, gene 293989): 9600 nM (active)
outcome [1]: inactive
outcome (rat CYP3A1, gene 25642): inactive
outcome [2]: inactive
AC50 [3]: 25000 nM (active)
AC50 [4]: 33900 nM (active)

O=C(Nc1ccccc1)Nc1ccnc(Cl)c1
AC50 [1]: 10 µM (active)
AC50 [2]: 6440 nM (active)
outcome [3]: inactive
AC50 [4]: 5290 nM (active)

C=CCC1=C(C)[C@@H](OC(=O)[C@@H]2[C@@H](C=C(C)C)C2(C)C)CC1=O
AC50 [2]: 7550 nM (active)
outcome [5]: inactive

CCCN(CCC)c1c([N+](=O)[O-])cc(S(N)(=O)=O)cc1[N+](=O)[O-]
AC50 (rat CYP2C6, gene 293989): 7630 nM (active)
AC50 (rat CYP3A1, gene 25642): 1.24 µM (active)
AC50 [2]: 2670 nM (active)
outcome [5]: inactive
outcome [6]: inactive
outcome [7]: inactive
outcome (CDK2 (gene 1017)): inactive
outcome [8]: inactive

CN(C)C(=S)SSC(=S)N(C)C
AC50 (rat CYP2C6, gene 293989): 1280 nM (active)
AC50 [1]: 0.991 µM (active)
AC50 (rat CYP3A1, gene 25642): 3.2 µM (active)
AC50 [2]: 2420 nM (active)
AC50 [9]: 10600 nM (active)

N#CC(CCc1ccc(Cl)cc1)(Cn1cncn1)c1ccccc1 (stereo not drawn)
AC50 (rat CYP2C6, gene 293989): 1440 nM (active)
AC50 (rat CYP3A1, gene 25642): 0.449 µM (active)

COP(=S)(OC)Oc1nc(Cl)c(Cl)cc1Cl
outcome (rat CYP3A1, gene 25642): inactive
outcome [9]: inactive

CON(C)C(=O)Nc1ccc(Cl)c(Cl)c1
AC50 [1]: 8.64 µM (active) and 6.6 µM (active)
outcome (rat CYP3A1, gene 25642): inactive
outcome [6]: inactive
outcome [10]: inactive

CO/C=C(/C(=O)OC)c1ccccc1Oc1cc(Oc2ccccc2C#N)ncn1
AC50 (rat CYP2C6, gene 293989): 2120 nM (active)
AC50 (rat CYP3A1, gene 25642): 5.8 µM (active)
AC50 [2]: 6600 nM (active)
outcome [11]: inactive
outcome [3]: inactive
AC50 [6]: 14700 nM (active)
outcome [6]: inactive
outcome [12]: inactive

CCOP(=S)(OCC)SCn1c(=O)oc2cc(Cl)ccc21
AC50 (rat CYP2C6, gene 293989): 336 nM (active)
AC50 [1]: 2.09 µM (active)
AC50 (rat CYP3A1, gene 25642): 1.16 µM (active)
AC50 [2]: 518 nM (active)
outcome [6]: inactive
AC50 [4]: 14400 nM (active)

COc1nc(C)nc(NC(=O)NS(=O)(=O)c2ccccc2CCC(F)(F)F)n1
AC50 (rat CYP3A1, gene 25642): 7.5 µM (active) and 7.14 µM (active) and 7.37 µM (active)
outcome [13]: inactive

CCOC(=O)CC(SP(=S)(OC)OC)C(=O)OCC (stereo not drawn)
AC50 (rat CYP2C6, gene 293989): 50.1 nM (active)
AC50 [1]: 8.12 µM (active)
AC50 (rat CYP3A1, gene 25642): 1.88 µM (active)
AC50 [2]: 306 nM (active)
